Screens: PubChem BioAssay, several laboratories
Rows were chosen to be rich in hits. Some 4.1% of all compounds tested hit in one or more screens of this group.
MEKK3 PB1 HTS: raises or lowers MEK5 binding to the human MEKK3 PB1 domain; Q99759; AID 1529; binding response (% of control), % at 10 µM; hit rate 1.4% among 290,000; bead-based flow cytometry, Alexa488-MEK5 binding to MEKK3; actives lie on both sides; 0 = blocked by unlabeled MEK5, 100 = vehicle;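 active means binding response more than 3 SD above or below the average of its plate-row segment, actives on both sides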;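 further: Alexa488 bead fluorescence after subtracting the streptavidin-only scavenger bead signal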
MEKK2 mut-MEK5: signal of MEK5 binding to mutant human MEKK2 PB1 domain; bead flow cytometry, Alexa488-MEK5 binding to MEKK2 mutant; percent response, % at 10 µM; hit rate 0.35% among 290,000; AID 1530; in the data active means percent response above about 24%, passing the limit was not always enough
CHT allo act: human CHT allosteric activation. AID 488977. Q9GZV3. hit rate 0.49% among 310,000. CHT-expressing cells, membrane potential dye, choline EC20; stronger effect = higher value; LV-AA mutant CHT in HEK293 cells. B-score at 10 µM;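 active means initial fluorescence not abnormally high and integrated response B-score, plate-corrected, over 3 SD above library mean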
Target sequence (Q9GZV3 whole entry, looked up): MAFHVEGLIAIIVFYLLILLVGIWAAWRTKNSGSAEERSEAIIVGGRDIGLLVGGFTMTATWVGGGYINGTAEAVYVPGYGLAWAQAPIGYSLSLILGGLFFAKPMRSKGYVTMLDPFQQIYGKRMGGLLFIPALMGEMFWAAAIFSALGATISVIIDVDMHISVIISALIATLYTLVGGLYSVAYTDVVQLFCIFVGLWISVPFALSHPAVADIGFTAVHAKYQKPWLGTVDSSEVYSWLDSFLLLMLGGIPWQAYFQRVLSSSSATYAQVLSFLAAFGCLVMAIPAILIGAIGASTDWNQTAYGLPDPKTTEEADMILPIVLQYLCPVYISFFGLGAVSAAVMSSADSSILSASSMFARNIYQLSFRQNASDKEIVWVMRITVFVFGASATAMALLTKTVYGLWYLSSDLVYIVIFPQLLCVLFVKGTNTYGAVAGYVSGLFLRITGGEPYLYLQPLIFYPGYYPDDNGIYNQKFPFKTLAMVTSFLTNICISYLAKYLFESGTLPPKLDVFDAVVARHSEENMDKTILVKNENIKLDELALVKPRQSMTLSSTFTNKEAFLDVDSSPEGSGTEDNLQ
CHT block: inhibitors of human choline transporter CHT. B-score at 10 µM. hit rate 0.86% among 310,000. Q9GZV3. CHT-expressing cells, membrane potential dye, choline response; stronger effect = lower value. AID 488975;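 active means B-score over 3 SD under the library average, and starting fluorescence ratio not unusually high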;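 further: choline stimulus applied at its EC90 after an EC20 pre-addition; B-score computed on integrated fluorescence ratio after choline addition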
SUMO Mot1 rescue: blocks SUMOylation pathway, rescuing yeast Mot1-301 growth | S. cerevisiae Mot1-301 growth rescue, ATP luminescence, 38.5C; percent above DMSO median, 100 means doubled | growth rescue, % at 18.8 µM | hit rate 1% among 320,000 | AID 2716;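 active means every valid replicate shows activation above 250% relative to neutral control wells; inactive means the rest, any valid replicate at or below 250%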;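 further: OY570 slx delta 5 strain wells were the positive control but not used for scaling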
MEKK2 WT-MEK5: raises or lowers MEK5 binding to wildtype human MEKK2 PB1 domain; AID 1531; hit rate 1.1% among 290,000; Q9Y2U5; binding response (% of control), % at 10 µM; bead flow cytometry, Alexa488-MEK5 binding to MEKK2 WT; actives lie on both sides; in the data active means binding response below about 67% or above about 130%
Mot1 SUMO dose: inhibits SUMO pathway, affecting Mot1-301 yeast growth. shares compounds with SUMO Mot1 rescue. S. cerevisiae Mot1-301 galactose growth, ATP luminescence, 24 h; -100 = growth of slx-deleted rescue strain. growth activity, percent, % at 42 µM. 2,300 tested, under 10 active. AID 493004;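 active means Signal drops as the depositor expects, and the fitted half-maximal dose is no more than ten times the top valid tested dose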;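 further: more negative values mean stronger growth rescue toward the control strain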
* = called active by the depositor; i = inactive; . = no result given; + = active, no number; [ ] = remark or other dose.

SMILES	MEKK3 PB1 HTS	MEKK2 mut-MEK5	CHT allo act	CHT block	SUMO Mot1 rescue	MEKK2 WT-MEK5	Mot1 SUMO dose
Cc1ccc(-n2nc3c(=O)n(CC(=O)NCCCc4ccccc4)nc(C)c3c2C)cc1	101.0	-3.0	i	i	11.5	96.0	.
O=C(/C=C/c1ccco1)NC(=S)Nc1nc(-c2ccc(Cl)cc2)cs1	99.0	4.0	i	i	-6.2	98.0	.
Cc1cc(C)n(C(=O)CNC(=O)c2ccc3c(c2)OCCO3)n1	107.0	10.0	i	i	601.1*	107.0	0.0
C[C@H]1CN=C2N(CCNC(=O)CCC3CCCCC3)[C@H](Cc3ccc(O)cc3)CN21	96.0	12.0	i	i	4.2	109.0	.
CCOC(=O)C1=C(COC(=O)COc2ccc(C#N)cc2)NC(=O)NC1C (stereo not drawn)	100.0	4.0	i	i	-12.1	105.0	.
Nn1c(SCc2cc([N+](=O)[O-])cc3c2OCOC3)nnc1-c1ccccn1	95.0	-6.0	i	i	530.7*	98.0	0.7
O=C(C[n+]1cc(-c2ccc(Cl)cc2)n2c1CCCCC2)c1ccccc1	102.0	-1.0	i	i	51.9	103.0	.
O=C(NCCCN1CCCC1=O)c1ccc2c(c1)NC(=O)c1ccccc1S2	104.0	4.0	i	i	0.9	105.0	.
O=C(NCC1CCN(Cc2ccccc2Cl)CC1)Nc1ccccc1F	102.0	0.0	i	i	605.6*	110.0	-0.4
Cc1ccc(N(C(=O)Cn2nnc3ccccc32)C(C(=O)NC2CCCCC2)c2cn(C)nc2C)cc1 (stereo not drawn)	102.0	3.0	i	i	834.7*	102.0	0.1[21 µM]
CCN(Cc1ccccc1)S(=O)(=O)c1ccc(C(=O)N(CCCN(C)C)c2nc3cc(OC)ccc3s2)cc1	.	.	i	i	-9.9	.	.
C[C@@]12C(=O)Nc3ccc(F)cc3C(=O)N1[C@H]1c3cc(Cl)ccc3OC[C@@H]1[C@@H]2c1ccccc1	.	.	.	.	409.1*	.	-0.8
CSC1=NSC2=NC(=O)/C(=C\c3ccc(OC(=O)c4ccco4)cc3)C(=N)N12	100.0	-2.0	i	i	6.9	93.0	.
O=C(c1cn(-c2ccccc2)nc1-c1ccccc1)N1CCOCC1	101.0	5.0	i	i	5.2	117.0	.
CCOc1ccc(Br)cc1CNCCN1CCOCC1	105.0	2.0	i	i	399.1*	105.0	-0.4
N[C@@H](CO)c1nnc([C@H](Cc2ccc(O)cc2)NC(=O)C2CCNCC2)o1	104.0	4.0	i	i	5.1	103.0	.
O=C(Cn1nc(-c2ccccc2)ccc1=O)NCc1ccc2c(c1)OCO2	105.0	4.0	i	i	-25.5	105.0	.
O=C(Nc1ccc(NC(=O)c2ccc(Cl)cc2Cl)cc1)c1ccc2c(c1)OCO2	99.0	-5.0	i	i	6.6	99.0	.
CCc1cc(/C(Cc2ccccn2)=N\O)c(O)cc1O	89.0	0.0	i	i	485.9*	100.0	-0.1
CSc1cc(C)c(OCC(=O)Nc2c(C)nn(C)c2C)c(C)c1	85.0	-11.0	i	i	384.7*	85.0	-0.2
COc1ccc(N2CCN(C3CCCN(Cc4cccc(OC)c4)C3)CC2)cc1 (stereo not drawn)	107.0	7.0	i	i	667.0*	111.0	0.3
C(=C\c1ccccc1)/CN1CCN(c2ncnc3c2oc2ccccc23)CC1	98.0	2.0	i	i	49.9	102.0	.
O=S(=O)(c1ccc(S(=O)(=O)N2CCCC2)cc1)N1CCCCC1	100.0	0.0	i	i	682.6*	101.0	-0.2
NC(=O)C1CCCN(C(=S)Nc2cccc3ccccc23)C1 (stereo not drawn)	103.0	12.0	i	i	908.8*	111.0	0.2
CCN(CC(=O)Nc1ccccc1C(F)(F)F)C(=O)c1ccccc1Cc1ccccc1	.	.	i	i	-16.3	.	.
SMILES	MEKK3 PB1 HTS	MEKK2 mut-MEK5	CHT allo act	CHT block	SUMO Mot1 rescue	MEKK2 WT-MEK5	Mot1 SUMO dose
CC1=CC(C)(C)N2C(=O)C3(NCCc4c3[nH]c3ccccc43)c3cc(C)cc1c32 (stereo not drawn)	83.0	0.0	i	i	506.2*	99.0	-0.5
CC(CN1CCCCCC1)C(=O)NN (stereo not drawn)	98.0	1.0	i	i	674.0*	102.0	0.8
COc1ccccc1NC(=O)COC(=O)C1C2CC3OC(=O)C1C3C2 (stereo not drawn)	104.0	-2.0	i	i	597.1	101.0	.
CCCCCCOc1ccc(/C(N)=N/O)cc1	100.0	7.0	i	i	-9.0	100.0	.
COc1cccc(C(=O)N2CCN(S(=O)(=O)Cc3ccccc3)CC2)c1OC	96.0	2.0	i	i	530.0*	102.0	0.3
COc1cc([N+](=O)[O-])ccc1NC(=O)COC(=O)c1c[nH]c(=O)[nH]c1=O	.	.	.	.	-0.2	.	.
CCOC(=O)C1CCN(CC(O)COc2ccc(C(C)(C)C)cc2)CC1 (stereo not drawn)	98.0	1.0	i	i	376.4*	104.0	0.0
COCCn1c(=NC(=O)CSCC(=O)N2CCOCC2)sc2cc(C)ccc21	101.0	6.0	i	i	-2.2	107.0	.
CN1C(=O)c2cccc3c(S(=O)(=O)NCc4ccco4)ccc1c23	106.0	2.0	i	i	4.2	108.0	.
Fc1c(F)c(C(F)(F)F)c(F)c(F)c1N/N=C\c1cccs1	107.0	5.0	i	i	-5.4	114.0	.
Oc1c(Br)cc(Br)cc1/C=N/n1c(-c2ccccc2)n[nH]c1=S	107.0	7.0	i	i	643.7*	108.0	-1.5
Clc1cc(Br)ccc1OCCOCCN1CCOCC1	104.0	11.0	i	i	504.0*	107.0	-0.2
COc1ccc(C(=O)N/N=C/c2sc(N3CCOCC3)nc2-c2ccccc2)cc1OC	97.0	-10.0	i	i	14.5	79.0	.
Cn1c(CCN2CCOCC2)nc2cc(NC(=O)COc3ccccc3)ccc21	101.0	1.0	i	i	+	100.0	0.8
O=C(CSc1ncnc2nc[nH]c12)Nc1ccccc1C(F)(F)F	.	.	i	i	727.1*	.	-0.2
CCCS(=O)(=O)N1CCC(C(=O)N2CCc3ccccc3C2)CC1	98.0	2.0	i	i	396.6*	98.0	0.1
CC(C)(C)C(=O)NC1CCN(CC(=O)Nc2ccc3c(c2)OCO3)CC1	96.0	1.0	i	i	490.0*	96.0	0.3
O=C1c2nccnc2C(=O)N1c1ccc(C(F)(F)F)cc1	105.0	1.0	i	i	587.7*	98.0	-0.5
